Among all 290,000 compounds or so, about 27,000 (9.3%) were called active. The sample holds actives, similar compounds and a random draw of the others, so the mix is not that of the screen. Cut-off read from the data, not from the text of the source: active = inhibition mostly above about 28% (no sharp cut-off); inactive = mostly below about 43%.
Assay: A qHTS for Small Molecule Inhibitors of Shiga Toxin; note: 0% is about no effect
Settings: Vero cells, Shiga toxin protein synthesis inhibition reporter; at 38.7 µM, hits give high values

SMILES | inhibition
CN(CCc1ccccn1)C(=O)c1ccc(OC2CCN(CCc3ccccc3)CC2)cc1 | 24.5% (inactive)
Cc1ccc(NC(=S)N/N=C2/CCCc3c(C)cc(C)cc32)cc1 | -4.99% (inactive)
Cc1ccc(CNC(=O)Cn2cnc(S(=O)(=O)N3CCCCC3)c2)o1 | 0.422% (inactive)
CN(c1cccc(NC(=O)c2ccc(CN3CCc4ccccc4C3)cc2)c1)S(C)(=O)=O | -12% (inactive)
CCC(=O)N(CCc1ccccc1)Cc1cc2cc(C)ccc2[nH]c1=O | -0.364% (inactive)
O=C(COC(=O)c1cc2c(s1)CCCC2)NCc1ccccc1Cl | 7.81% (inactive)
COc1ccc(OCC(=O)NNC(=O)c2cccc(C)c2)cc1 | -7.72% (inactive)
CCCn1c(C)cc(/C=C(\C#N)C(=O)OCC(=O)Nc2cc(OC)c(OC)c(OC)c2)c1C | 32.6% (active)
COc1cccc(NC(=O)Cn2c3ccc(F)cc3c3nc4n(c(=O)c32)CCS4)c1 | -1.58% (inactive)
Cc1cccc(S(=O)(=O)N2CN(CC3CCCO3)c3nc4ccccc4nc32)c1 (configuration not stated) | -6.17% (inactive)
CN(C)c1ccc(/C=C2\NC(=S)N(Cc3ccccc3)C2=O)cc1 | 3.47% (inactive)
Cc1nn(C)cc1C(=O)NNC(=S)Nc1ccc(Cl)cc1 | 3.52% (inactive)
Cc1[nH]c2ccccc2c1/C=N/NC(=O)CNC(=O)c1ccc2c(c1)OCO2 | -14.9% (inactive)
COc1ccc(CN2CCN(Cc3ccc(OC)c(OC)c3OC)CC2)cc1 | -4.07% (inactive)
COc1cc(CN2CCCN(C)CC2)c([N+](=O)[O-])cc1OC | -4.36% (inactive)
O=C(CNC(=O)c1cc2c(s1)CCC2)Nc1ccccc1Br | 61.2% (active)
Cc1ccc(NS(=O)(=O)c2ccc(-c3ccc(=O)[nH]n3)o2)c(C)c1 | -12.5% (inactive)
COc1ccc(C2=NN(C(=O)c3cccnc3)C(c3ccccc3)C2)cc1 (configuration not stated) | -14.3% (inactive)
O=C(NCCc1ccc(Cl)cc1Cl)c1cc([N+](=O)[O-])c[nH]c1=O | -2.76% (inactive)
CC(C)CC(=O)Nc1ccc(Cc2ccncc2)cc1 | -5.26% (inactive)
NS(=O)(=O)c1ccc(CCNC(=O)c2nc(CS(=O)(=O)c3ccc(Cl)cc3)no2)cc1 | -2.78% (inactive)

SMILES | inhibition
CC1CN(C(=S)Nc2cccc(F)c2)CC(C)O1 (configuration not stated) | -2.89% (inactive)
Cc1ccc(C(=O)/C=C/c2c(C)nn(-c3ccccc3)c2Cl)cc1 | 45.2% (active)
Cc1ccc2sc(N(CCN(C)C)C(=O)/C=C/c3cccs3)nc2c1C | -3.15% (inactive)
Cc1nc(CN(C)C(=O)CC2C(=O)NCCN2Cc2ccc(F)cc2)cs1 (configuration not stated) | -21.9% (inactive)
O=C(OCC(=O)c1cccs1)C1=COCCO1 | 98.9% (active)
CC(=O)Nc1ccccc1OC(C)C(=O)N1CCC(C)CC1 (configuration not stated) | -7.84% (inactive)
Cc1nccn1CC(=O)N/N=C/c1ccc(O)c(O)c1 | -15.2% (inactive)
O=C(CC1NCCc2ccccc21)Nc1cccc(Cl)c1 (configuration not stated) | 51.4% (active)
Cc1c(OC(C)C(=O)N[C@@H](Cc2ccccc2)C(=O)O)ccc2c3c(c(=O)oc12)CCCC3 (some centres not stated) | -5.08% (inactive)
O=C(NCCC1=CCCCC1)C1CCN(Cc2cnn(-c3ccccc3)c2-n2cccc2)CC1 | 31% (inactive)
O=C(N/N=C/c1ccccn1)c1cccc(NC(=O)c2ccc(Cl)cc2)c1 | 24.3% (inactive)
CCn1c(SCC(=O)NC2CC2)nnc1-c1ccccc1OC | -5.24% (inactive)
O=C(NC1CCCC1)C1CC(=O)N(c2ccc(F)cc2)C1 (configuration not stated) | -11.9% (inactive)
CCOC(=O)c1ccc(NC(=S)N2CCN(c3ccccn3)CC2)cc1 | -8.31% (inactive)
O=C(Nc1nnc(Cc2ccccc2)s1)c1cnccn1 | -3.24% (inactive)
Cc1ccccc1OCC(=O)NCC(=O)OCC(=O)c1ccc2ccccc2c1 | 12.1% (inactive)
CCOC(=O)C1CCN(Cc2c(C(=O)N3CCOCC3)nc3c(C)cccn23)CC1 | -32.7% (inactive)
N#C/C=C1\Sc2ccccc2C(=O)N1CC(=O)N1CCN(S(=O)(=O)c2ccccc2)CC1 | 122% (active)
CC(Oc1cc2oc(=O)c3c(c2cc1Cl)CCCC3)C(=O)NCc1ccncc1 (configuration not stated) | -3.65% (inactive)
NS(=O)(=O)c1ccc(NC(=S)NC(=O)c2cccc(Br)c2)cc1 | 4.4% (inactive)
COc1ccc(Nc2ccc([N+](=O)[O-])cn2)cn1 | 25.8% (inactive)

SMILES | inhibition
Cc1cccc(NC(=O)C(C)SCc2ccccc2)c1 (configuration not stated) | 30.2% (inactive)
CCOc1cc(/C=C2/C(=N)N3OC(C)=CC3=NC2=O)ccc1OC | -19.9% (inactive)
Cc1ccnc(NC(=O)c2ccc(Cl)c([N+](=O)[O-])c2)c1 | 50.2% (active)
Cc1c(C(=O)NCC2CCCO2)sc2nc(-c3ccccc3)cn12 (configuration not stated) | 93% (active)
COC(=O)c1ccc(CNC(=O)C2CCC(=O)N(Cc3ccccn3)C2)cc1 (configuration not stated) | -9.5% (inactive)
CN1CCN(C(=O)C(=O)c2cn(CC(=O)N3CCCC3)c3ccccc23)CC1 | -13% (inactive)
O=C(O)c1cccc(N2C(=O)Nc3ccccc3N2O)c1 | 11.8% (inactive)
COc1cccc(/C(C)=N/Nc2ncc(Cl)cc2Cl)c1 | 38.2% (active)
CC(=O)N1CCC(C(=O)OCc2ccc(Cl)cc2)(c2ccccc2)CC1 | -6.33% (inactive)
COc1cc2c(cc1OC)CN(C(=O)c1cc(S(=O)(=O)N3CCCCC3)ccc1Cl)CC2 | 2% (inactive)
COCCNC(=O)COc1ccc(N(C)S(=O)(=O)c2ccc3ccccc3c2)cc1 | -8.35% (inactive)
N#C[C@]1(S(=O)(=O)c2ccccc2)C[C@@H]2ON=C(c3cccc(Br)c3)[C@@H]2C1 | -6.42% (inactive)
COc1cccc(CCNC(=O)c2cccc(NC(=O)C3=C(C)OCCS3)c2)c1 | -2.41% (inactive)
C=CCn1c(=O)c(C(=O)NCc2ccc3c(c2)OCO3)c(O)c2ccccc21 | -10.5% (inactive)
O=C(NC1CCN(S(=O)(=O)c2ccc(F)cc2)CC1)c1ccccc1 | -7.58% (inactive)
Cc1ccc(/C=N/NC(=O)c2cc3ccccc3cc2O)o1 | 51.6% (active)
NNC(=O)c1ccc(Cl)cc1Cl | 16.2% (inactive)
COc1ccc(S(=O)(=O)N(CC(=O)NCc2ccco2)c2ccc(F)cc2)cc1 | 35.2% (inactive)
Cc1ccc(NC(=O)c2csc3c2CCCC3)cc1 | 110% (active)
Cc1ccc(OCc2cc(C(=O)N(C)CCc3ccccc3)no2)cc1C | 106% (active)

— PubChem BioAssay AID2315 (National Center for Advancing Translational Sciences (NCATS), 2010)
